According to PubChem BioAssay AID720504 (National Center for Advancing Translational Sciences (NCATS), 2013):
Out of some 360,000 compounds screened, about 10,000 (2.8%) were called active. Roughly 4% stayed inconclusive and do not appear here. For the sample, actives were picked, then their nearest neighbours and some compounds at random. A number with no mark means an inactive call. The call rests on the fitted dose curve; in most records, active means well fitted inhibition curve with a large enough effect; inconclusive means small, poorly fitted or top-dose-only effect; inactive means flat fitted curve, though single readings scatter.

The compounds below were run against Serine/threonine-protein kinase PLK1 (Homo sapiens) (UniProt P53350) (assay: qHTS for Inhibitors of PLK1-PDB (polo-like kinase 1 - polo-box domain): Primary Screen). Conditions: Plk1 PBD binding of FITC phosphopeptide, fluorescence polarization.
Sequence of Serine/threonine-protein kinase PLK1 (Homo sapiens) (P53350 whole entry, looked up, the tested form may be a part): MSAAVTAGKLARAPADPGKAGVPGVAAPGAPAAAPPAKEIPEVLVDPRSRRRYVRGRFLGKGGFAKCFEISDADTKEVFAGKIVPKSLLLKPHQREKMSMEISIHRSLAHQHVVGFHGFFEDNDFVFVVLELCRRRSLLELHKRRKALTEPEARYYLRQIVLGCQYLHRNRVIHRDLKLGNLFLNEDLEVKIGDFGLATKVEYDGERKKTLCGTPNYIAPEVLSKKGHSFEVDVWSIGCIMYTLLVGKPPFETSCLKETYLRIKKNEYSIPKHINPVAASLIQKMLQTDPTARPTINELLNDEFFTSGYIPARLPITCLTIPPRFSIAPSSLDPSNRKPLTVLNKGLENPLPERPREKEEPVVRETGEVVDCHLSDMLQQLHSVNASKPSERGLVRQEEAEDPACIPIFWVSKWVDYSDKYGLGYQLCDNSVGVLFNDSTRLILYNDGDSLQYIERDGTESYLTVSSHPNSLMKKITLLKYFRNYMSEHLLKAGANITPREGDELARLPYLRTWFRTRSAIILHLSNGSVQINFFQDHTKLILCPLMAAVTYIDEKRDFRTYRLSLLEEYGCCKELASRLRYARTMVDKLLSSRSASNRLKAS
Further: nearly all actives have a fitted effect of over 65% in size.
On the % scale 0 is the no-effect control and ±100 the full control effect; potency means the concentration at half of the fitted maximal effect.
Wherever max response, negative = inhibition is given: series mostly up to about 57 µM.

Structure (SMILES)	max response, negative = inhibition	Potency
CC1(C(=O)NS(=O)(=O)c2cccc(F)c2)CCN1C(=O)Cc1ccc(Cl)cc1Cl (stereo not drawn)	1.99%	
CC(C)(C)NC(=O)C(CCc1ccccc1)n1c(=O)c(-c2ccccc2)nc2ccccc21 (stereo not drawn)	-22.7%	
CN(C)C1CN(Cc2cn(Cc3ccccc3)nn2)S(=O)(=O)C1 (stereo not drawn)	-9.56%	
Nc1nc(SCC(=O)Nc2ccc(Cl)cc2C(F)(F)F)n[nH]1	-8.67%	
CC(=O)c1cccc(NC(=O)C2COc3ccccc3O2)c1 (stereo not drawn)	2.4%	
O=C(CCN1CCN(C/C=C/c2ccccc2)CC1)Nc1ccccc1Cl	-3.16%	
CCCCC(=O)NC(c1ccc(OC)c(OC)c1)c1ccc2cccnc2c1O (stereo not drawn)	-4.18%	
O=C(CC(Cc1ccccc1)C(=O)O)NCCc1ccc2c(c1)OCO2 (stereo not drawn)	-0.693%	
Brc1ccc(C2=CC(c3ccco3)n3ncnc3N2)cc1 (stereo not drawn)		23.8 µM (active)
Cc1cc(Br)ccc1NC(=O)CCCOc1cc(=O)n(C)c2ccccc12	-7.55%	
O=C(Cn1c[n+](CC(=O)c2ccc([N+](=O)[O-])cc2)cn1)c1ccc([N+](=O)[O-])cc1	-8%	
CNC[C@H]1OCc2cnnn2CCCC(=O)N([C@H](C)CO)C[C@@H]1C	-6.68%	
C=CCn1c(SCCOc2ccc(OC)cc2)nnc1C(NC(=O)c1ccc(OC)cc1)C(C)C (stereo not drawn)	-13.7%	
N#Cc1ccc(OCC(=O)Nc2nc(-c3ccccn3)cs2)cc1		8.44 µM (active)
O=C(CN1CCN(c2ccccn2)CC1)Nc1ccc(Br)cc1	-15.1%	
O=C(c1cc(-c2ccc(F)cc2)on1)N1CCN(c2ccc(F)cc2)CC1		26.7 µM (active)
COc1ccc(C(=O)NNC(=O)c2cc(C)[nH]n2)cc1	-5.72%	
O=C(c1ccc(Cl)c(Cl)c1)N1CCCC1	-20.7%	
Cc1ccc(-c2ccc(/C=C(\C#N)C(N)=S)o2)c([N+](=O)[O-])c1		26.7 µM (active)
NC(Cc1ccc(F)cc1)c1csc(Nc2nncc3ccccc23)n1 (stereo not drawn)	-1.72%	
COC(=O)[C@]12CCCCC=C1N(Cc1ccc(Cl)cc1Cl)C(=O)[C@H](CC(=O)NCc1cccc3ccccc13)C2	-11%	
CCN(CC(=O)NC1CCS(=O)(=O)C1)c1nc(-c2cccnc2)nc2ccccc12 (stereo not drawn)	-6.17%	

Structure (SMILES)	max response, negative = inhibition	Potency
CC(C)c1ccc(NC(=S)NC2CC3C=CC2C3)cc1 (stereo not drawn)	-23.1%	
COC(=O)[C@]12CCCCC=C1N(Cc1ccc3c(c1)OCO3)C(=O)[C@H](CC(=O)NCc1cccs1)C2	-8.01%	
COc1cc(C=O)ccc1Oc1nnnn1-c1ccccc1	-3.25%	
COc1ccccc1Cc1c(-c2ccc(Cl)cc2)nc2ccc(Cl)cn12	-19.7%	
C=Cc1ccc(C(=O)N2CCCC(CCC(=O)N3CCN(c4ccccn4)CC3)C2)cc1 (stereo not drawn)		21.2 µM (active)
CCOc1ccc(/C=N/NC(=O)CSc2ccccn2)cc1O	-2.2%	
O=C(CCc1ccccc1)NNc1ccc(F)cc1	-17.7%	
CCC(C(=O)NCc1cccnc1)n1nc(C)c2sc3ccccc3c2c1=O (stereo not drawn)		26.7 µM (active)
COc1cccc(-c2cc3nc(NCCOc4ccccc4Cl)n(C)c(=O)c3s2)c1	-5.38%	
CCc1ccc(N(CC(=O)NCc2cccnc2)S(=O)(=O)c2ccccc2)cc1	-2.42%	
COc1ccc(CC(=O)NCc2nnc(SCC(=O)Nc3nccs3)n2C)cc1	3.83%	
CCc1nc2ccc(C(=O)Nc3ccc(OC)c(OC)c3)cn2c1N(C)C(=O)c1cccc(OC)c1	-6.83%	
CCCc1c(-c2ccccc2F)ncn1Cc1ccccc1OC	-1.08%	
CC(=O)NC(c1cccc(F)c1)c1nc(-c2cccc(F)c2)cs1 (stereo not drawn)	-0.575%	
COc1cc2nnn(-c3ccncc3)c2cc1OC	-2.85%	
CSc1ncnc2c1ncn2CCCNCC(C)c1ccccc1 (stereo not drawn)	1.77%	
O=[N+]([O-])c1ccc(N=Cc2c(O)ccc3ccccc23)cc1		29.9 µM (active)
CCN(CC(=O)Nc1cccc(S(=O)(=O)N2CCCCC2)c1)Cc1ccccc1	1.36%	
O=C(Nc1ccc(F)cc1)c1ccc(S(=O)(=O)NCc2cccnc2)cc1	-1.16%	
CCOC(=O)c1c(NC(=O)CN2C(=O)NC3(CCC(C)CC3)C2=O)sc(C)c1CC (stereo not drawn)	-5.1%	
COc1cc(/C=C/C(=O)OCC(=O)NC(=O)NCc2ccccc2)ccc1OCC#N	-6.76%	
CC(C)C[C@H]1CN([C@@H](Cc2ccccc2)CN2CCC[C@@H]2CN2C(=O)C(=O)NC[C@@H]2Cc2ccc(O)cc2)C(=O)C(=O)N1CCc1ccccc1	0.344%	

Structure (SMILES)	max response, negative = inhibition	Potency
COc1ccc(-c2nn(-c3ccccc3)cc2/C=C2/SC(=S)N(CCCC(=O)O)C2=O)c(C)c1		29.9 µM (active)
Cc1csc(SCC(=O)Nc2ccc(C)c(S(=O)(=O)N(C)C)c2)n1	-2.14%	
COc1cccc(CNc2nc(NCc3cccs3)nc3ccsc23)c1	-6.78%	
CCOC(=O)COc1nc(C)cc(C(F)(F)F)c1C#N	-6.94%	
CS(=O)(=O)N1CCCCC1c1cc(C(=O)NCc2ccccc2)no1 (stereo not drawn)	-4.51%	
O=C1c2ccccc2C(=O)N1CCCCCCN1C(=O)c2ccccc2C1=O	-2.55%	
CC(=O)C[C@@H]1OC[C@H](CO)N1S(=O)(=O)c1ccc(C)cc1	-6.97%	
COc1cccc(-c2cnc3c(NC(C)=O)cc(-c4cc(F)ccc4OC)cn23)c1	-5.58%	
COc1ccc(-c2cc3c(c4c2ccn4C)C2CCC3C2)cn1 (stereo not drawn)	-0.384%	
Cc1cccc(OCC(=O)Nc2ccc(NC(=O)c3ccco3)c(C)c2)c1	-7.98%	
O=C(Nc1ccccc1)c1ccccc1Br	-3.61%	
C[C@H](NC(=O)CC[C@H]1O[C@@H](n2ccc(=O)[nH]c2=O)[C@H](O)[C@@H]1O)c1cccc2ccccc12	-3.83%	
Cc1ccc(-c2ccc(CN3C(C)C(=O)N(Cc4cn(CCC5OCCCO5)nn4)CCS3(=O)=O)cc2)cc1 (stereo not drawn)	-2.81%	
CCCCC(=O)NNC(=S)NC(=O)C(c1ccccc1)c1ccccc1		26.7 µM (active)
O=C(O)c1ccc2c(=O)n3c(nc2c1)/C(=C/c1ccc(OC(F)F)cc1OC(F)F)CC3		10.6 µM (active)
O=C(NCCS(=O)(=O)N1CCN(c2ccccc2)CC1)c1ccco1	-3.4%	
CCn1cc(S(=O)(=O)c2cccc(C)c2)c(=O)c2cc(F)c(N3CCN(C)CC3)cc21	-10.2%	
Nc1c(C(=O)O)cnn1-c1ccccc1		23.8 µM (active)
Cc1nc2c(OCC(=O)C(C)(C)C)cccn2c1N(C)Cc1cccs1	-10%	
COC(=O)c1nc(NC(=O)c2ccc(F)cc2)n[nH]1		15 µM (active)
CC(CNC(=O)Cn1cnc2c(OCc3ccccc3)ncnc21)c1ccccc1 (stereo not drawn)	-8.63%	
COC(=O)c1cccc(N2C(=O)C3C4C=CC(CC4)C3C2=O)c1 (stereo not drawn)	-4.67%	

Structure (SMILES)	max response, negative = inhibition	Potency
CCCOc1ccc(C2C(C(=O)c3ccc(C)o3)=C(O)C(=O)N2CCCn2ccnc2)cc1 (stereo not drawn)		23.8 µM (active)
Cc1[nH]c2ccccc2c1C(=O)C(=O)NCc1nnnn1-c1cccc(F)c1	-8.15%	
O=C(Nc1cccc(Cc2ccccc2)c1)Nc1ccc2nc([C@@H]3O[C@H](CO)[C@@H](O)[C@H](O)[C@H]3O)[nH]c2c1	-5.78%	
CCCCCc1c(-c2cccc(Br)c2)ncn1CCc1ccccc1OC	-9.6%	
Cc1c(NC(=O)COC(=O)/C=C/c2cccc(F)c2)c(=O)n(-c2ccccc2)n1C	-2.07%	
Cc1ccc(-c2nc3c(Cl)cc(C(F)(F)F)cn3c2Cc2cccc(Cl)c2)cc1	4.46%	
O=S(=O)(c1ccc2ccccc2c1)N1CCN(S(=O)(=O)N2CCOCC2)CC1	-4%	
Cc1nc2ccccc2c(=O)n1CCCn1ccnc1		21.2 µM (active)
C[C@@H]1CN([C@H](C)CO)C(=O)c2cc(-c3ccc(F)cc3)cnc2O[C@H]1CN(C)C(=O)c1ccc(F)cc1	-26.3%	
CC(C)(C)c1ccc(S(=O)(=O)NC(=O)C2(C)CCN2C(=O)CC2CC2)cc1 (stereo not drawn)	-12%	
CC(=O)N1c2ccc(S(=O)(=O)N(C)CC(=O)N(C)Cc3ccccc3)cc2CC1C (stereo not drawn)	5.96%	
COC(=O)C[C@@H]1C=C[C@@H](NC(=O)c2cccnc2)[C@@H](CO)O1	-16.8%	
Cc1ccccc1S(=O)(=O)NC(=O)C1(C)CCN1C(=O)C1(c2ccc(Cl)cc2)CC1 (stereo not drawn)	3.44%	
Cc1cc(N2C(=O)C(=O)/C(=C(/O)c3ccccc3)C2c2cccc(Br)c2)no1 (stereo not drawn)	-15%	
COC(=O)C[C@@H]1C=C[C@@H](NS(=O)(=O)c2cccc(OC)c2)[C@@H](CO)O1	-1.82%	
N#CCCN(C(=O)Nc1ccc(Cl)c(Cl)c1)C1CCCCC1	9.26%	
C[C@H]1CN([C@@H](C)CO)C(=O)CCCn2cc(nn2)CO[C@@H]1CN(C)S(=O)(=O)c1cccs1	-15.8%	
Cc1ccc(NC(=O)[C@H](Cc2ccccc2)NC(=O)CC[C@H]2O[C@@H](n3ccc(=O)[nH]c3=O)[C@H](O)[C@@H]2O)cc1C	-5.11%	
CCCc1nc2ccccc2n1C(C)C(=O)NC(C)(C)C (stereo not drawn)	-5.55%	
Clc1ccccc1Nc1nc(NCc2cccs2)nc2ccsc12	0.746%	
C[C@@H](NC(=O)OC(C)(C)C)c1nnc(S(=O)(=O)Cc2ccccc2)o1		13.4 µM (active)
CNc1cnc(-c2cc(OC)c(OC)c(OC)c2)cn1	-14%	
